The results in this text go back to PubChem BioAssay (EPA / NIEHS).

The AC50 is the concentration giving half of the maximal activity seen.

Structures are written as SMILES. Activity calls are given as the source filed them. How the source made its calls: active means hit-call score of the fitted dose curve at least 0.9, where 1 is the maximum; inactive means score below 0.9.

The test is described as follows: CCTE_Padilla_ZF_Score.Edema: CCTE's 144 Hour Post-fertilization zebrafish Assay Score for Edema Malformation, Padilla Lab (AID 2284406). The protocol: CCTE_Padilla_ZF_Phenotype_Score is a whole embryo, multiplexed assay using zebrafish ova exposed for 144 hours post fertilization on a 96-well plate.CCTE_Padilla_ZF_Score.Edema is one of one assay component(s) measured or calculated from the CCTE_Padilla_ZF_Phenotype_Score assay. It is designed to make measurements of zebrafish development as detected with brightfield microscopy of developing zebrafish embryos.Data from the assay component CCTE_Padilla_ZF_Score.Edema was analyzed into 1 assay endpoints. This assay endpoint, CCTE_Padilla_ZF_Score.Edema, was analyzed in the positive analysis fitting direction relative to DMSO as the negative control and baseline of activity. Using a type of viability reporter, gain-of-signal activity can be used to understand changes in developmentals as they relate to the whole embryo. To generalize the intended target to other relatable targets, this assay endpoint is annotated to the zebrafish development intended target family, where the subfamily is embryonic edema.
Zebrafish husbandry: Wild type adult zebrafish (Danio rerio; undefined outbred stock obtained from Aquatic Research Organisms, Hampton, NH, 03842) were housed in an AAALAC-approved animal facility at 28C with a 14:10 h light: dark cycle (lights on at 08:30 h). Adult fish (2-3 females per male; density = 15-20 adults per tank) were kept in one of several 9-liter (L) flow-through colony tanks (Aquaneering Inc., San Diego, CA). All adults in a colony tank were placed in a 2 L (static) breeding tank (Aquatic Habitats, Apopka, FL) one hour prior to light onset. Typically, adults from two to three colony tanks were mated on the same day. Two hours after light onset the adults were returned to the colony tank. All embryos were gathered from each breeder tank, pooled, and placed in a 28C water bath for 2 h, followed by two washes with 0.06% bleach (v/v) in 10% Hanks' Balanced Salt Solution (13.7 mM NaCl 0.54 mM KCl, 25 uM Na2HPO4, 130 uM CaCl2 100 um MgSO4 and 420 um NaHCO3,), hereafter referred to as Hanks' solution, for 5 min in order to remove any residual bacteria or fungi. Immediately following washing, the embryos were examined, and healthy embryos were separated from dead or unfertilized eggs and moved into fresh Hanks'. Chemical exposures: Zebrafish embryos were exposed in 96-well plates. Between 6- and 8-hours post fertilization (hpf), healthy embryos (with chorions) were transferred, one embryo per well, into 96 well (0.5 mL) microtiter plates (Cell Culture-Treated, Flat-Bottom Microplate 96 well [Corning Costar, Kennebunk, ME; Cat 09-761-145]) filled with 200 uL of Hanks' solution. A random number generator was used to assign the order in which the rows of embryos were plated in 96 well plates each week. After plating, the embryos were dosed with 0.8 uL of the chemical dosing solution then immediately sealed with AlumaSeal II (Excel Scientific Inc, Victorville, CA) to prevent volatilization of the chemicals, and then placed in a leakproof secondary container. These containers were placed in an incubator maintained on a 14:10 h light: dark cycle at 26C for rearing. On 5 dpf, live larvae were gently moved out of the plate with test chemicals and into a new 96 well mesh plate (Millipore Corp., Bedford, MA) with just the Hanks' solution. Once within the mesh well plate, the animals were rinsed with 400 uL of fresh Hanks' three times, and then the plates were covered with a non-adhesive material (Microseal A, BioRad, Hercules, CA), plate lid added, and then plate sides wrapped in Parafilm (PM992, Bermis Company, Neenah, WI), and returned to the incubator. This rinse on 5 dpf was conducted to lessen the possible exposure of the human assessors to the chemicals during detailed examination of each larva at 6 dpf.Larval assessments: On 6 dpf between 8 and 10 AM, two individual assessors, blinded to the chemical treatments, independently examined each larva for mortality, hatching status, and malformations using an Olympus SZH10 stereo microscope. […]
For the compound `COC(=O)C(F)(F)C(F)(F)OC(F)(C(F)(F)F)C(F)(F)OC(F)=C(F)F` (centres undefined), the outcome was inactive. On the same count and under the same terms, the result for `OCC(F)(F)OC(F)(F)C(F)(F)OC(F)(F)CO` reads “inactive”; that for `O=C(O)C(F)(F)OC(F)(F)C(F)(F)OC(F)(F)C(=O)O`, “inactive”; that for `O=C(O)C(F)(F)C(F)(F)C(=O)O`, “inactive”. Regarding `NC(=O)C(F)(F)C(F)(F)F`, the compound was classed as inactive. Same read-out and setting: the result for `CC(O)C(F)(F)C(F)(F)F` (centres undefined) reads “inactive”; that for `OCC(F)(F)OC(F)(F)C(F)(F)OC(F)(F)C(F)(F)OC(F)(F)CO`, “inactive”; that for `O=S(=O)(F)C(F)(F)C(F)(F)C(F)(F)C(F)(F)C(F)(F)C(F)(F)C(F)(F)C(F)(F)F`, “inactive”. The same measure, in the same setting: the result for `O=C(O)C=CC(F)(C(F)(F)F)C(F)(F)F` reads “inactive”; that for `FC(F)(F)C(F)(C(F)(F)F)C(F)(F)C(F)(F)CC1CO1` (centres undefined), “inactive”.

As for `OCC(F)(F)OC(F)(F)C(F)(F)OC(F)(F)C(F)(F)OC(F)(F)F`, the concentration at half-maximal activity (AC50) was 73.7 µM (active). Still for that read-out and setting: to `C=CC(=O)OCC(F)(F)C(F)F` belongs 8.88 µM (active). Regarding `O=C(O)C(F)(OC(F)(F)C(F)(F)C(F)(F)F)C(F)(F)F` (centres undefined), the result was inactive. On the same count and under the same terms, to `O=C(O)C(F)(F)OC(F)(F)C(F)(F)OC(F)(F)F` belongs “inactive”.
